Consider 39 compounds from the supplement of paper PMC3484114.

± gives the standard deviation.

The subject of the experiment is OVCAR-3-derived ovarian cancer stem-like cells (spheroids). The experiment in a line: cell growth relative to untreated control; higher = more growth (less inhibition). As to conditions: 2.29 µM; 96 h. In short, it runs like this:
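Viability of stem-like cells from OVCAR-3 spheroids was assessed with TOX8 resazurin fluorescence at ex 560/em 590 nm. The cells had been trypsin-dissociated, seeded at 50,000 cells/mL in stem cell medium in ultra-low attachment 96-well plates and preincubated 24 h, then treated with compounds at 2.29 uM for 96 h at 37°C, 5% CO2, in 4 replicate wells, with fluorescence read after 4 h. Results were converted to percent growth against untreated wells after blank subtraction and Grubbs outlier removal.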
On to `CCN1C=C/C(=C\C=C\c2cc[n+](CC)c3ccccc23)c2ccccc21`, for which the cell growth is 22.2 ± 4.2%.

`O=C1C(C(O)(C(F)(F)F)C(F)(F)F)CCC1C(O)(C(F)(F)F)C(F)(F)F` (centres undefined) had a cell growth of 104 ± 18%.

In the case of `Cc1ccc(S(=O)(=O)c2ccc([N+](=O)[O-])o2)cc1`, the cell growth worked out at 47.4 ± 31%.

With `CCCCOc1ccc(NC(N)=Nc2ccc(Cl)cc2)cc1`, the cell growth is 124 ± 20%.

`Cc1ccccc1NC(=O)/C=N/O` displayed a cell growth of 81 ± 7.2%.

`Oc1[nH]c2ccccc2c1N=Nc1c(F)c(F)c(F)c(F)c1F` yielded a cell growth of 100 ± 13%.

The compound `O=C(CC1(O)C(=O)Nc2c(Cl)cc(Cl)cc21)c1ccc([N+](=O)[O-])cc1` (centres undefined) returned a cell growth of 101 ± 29%.

Turning to `CC1(c2cccc3ccccc23)OC(=O)c2ccccc21` (centres undefined), the cell growth is 116 ± 29%.

As to `BrCCC[P+](c1ccccc1)(c1ccccc1)c1ccccc1`, the cell growth was 42.9 ± 7.3%.

The compound `NC1(C(=O)O)CCCC1` showed a cell growth of 84.9 ± 15%.

Compound `CC(C)CCCCCCCCCCCCC(=O)NCC(=O)NC1C(C)OC(Nc2ncnc3nc[nH]c23)C(O)C1O` (centres undefined) registered a cell growth of 17.4 ± 6.2%.

In turn, `Cc1ccccc1OCC(COC(=O)Nc1ccccc1)OC(=O)Nc1ccccc1` (centres undefined) showed a cell growth of 111 ± 16%.

`CCOc1cccc(/C=N/N=C2\C(=O)Nc3c(Cl)cc(Cl)cc32)c1O`: the cell growth turned out to be 85.4 ± 13%.

The compound `O=C(CCCN1CCC(C(O)c2ccc(F)cc2)CC1)c1ccc(F)cc1` (centres undefined) displayed a cell growth of 99.7 ± 22%.

The compound `Cc1ccc(C)c2c(N=Nc3ccccc3[N+](=O)[O-])c(O)[nH]c12` had a cell growth of 138 ± 41%.

`CC/C(=C(\c1ccccc1)c1ccc(OCCN(C)C)cc1)c1ccccc1` gave a cell growth of 115 ± 14%.

On to `NC(=O)C1=C[C@H]2[C@H]3C=C[C@@]2(O)C(=O)O[C@@H]3O1`, for which the cell growth worked out at 91.3 ± 15%.

Compound `O=C(CC1(O)C(=O)Nc2c(Cl)cc(Cl)cc21)c1cccc2ccccc12` (centres undefined) displayed a cell growth of 90.9 ± 16%.

`NC1=C(Br)C(=O)c2ncccc2C1=O` gave a cell growth of 15.3 ± 3.8%.

Compound `Cc1nc(Nc2ccc(Cl)c(Cl)c2)sc1C(/C=C/c1ccc2c(c1)OCO2)=N/Nc1ccc([N+](=O)[O-])cc1[N+](=O)[O-]` had a cell growth of 101 ± 15%.

The compound `O=C1C=C(Nc2ccccc2C(=O)CC(=O)C(=O)Nc2ccc(Cl)c(Cl)c2)c2ccccc2C1=O` yielded a cell growth of 79.6 ± 13%.

For `C[n+]1c(-c2ccc(/C=C/C=N/NC(=O)c3ccc(C(=O)N/N=C/C=C/c4ccc(-c5cn6ccccc6[n+]5C)cc4)cc3)cc2)cn2ccccc21`, the cell growth turned out to be 138 ± 18%.

In the case of `[N-]=[N+]=NC1=NNC2(C(=O)N1)c1ccccc1-c1ccccc12`, the cell growth was 99.3 ± 38%.

Turning to `O=C(N=Nc1c(O)[nH]c2c(Cl)cc(Cl)cc12)c1ccccc1O`, the cell growth worked out at 93.1 ± 22%.

In the case of `CC[C@@]1(O)C(=O)OCc2c1cc1n(c2=O)Cc2cc3c(N)cccc3nc2-1`, the cell growth was 46.5 ± 11%.

The compound `COc1c2c(c(OC)c3c1c(=O)c1ccccc1n3C)OCO2` gave a cell growth of 97.8 ± 12%.

Compound `CCCCn1c2c(n(CCCC)c1=S)-c1c(n(CCCC)c(=S)n1CCCC)SSSS2` showed a cell growth of 27.2 ± 5.8%.

As to `Cc1ccc(NC(=O)c2cccc([N+](=O)[O-])c2O)c([N+](=O)[O-])c1`, the cell growth stood at 86.3 ± 17%.

In turn, `O=C1Oc2ccccc2C1C/C(=N\Nc1ccccc1)c1ccccc1O` (centres undefined) came in with a cell growth of 158 ± 100%.

`Cc1c(N=Cc2ccc(N(CCC#N)CCC#N)cc2)c(=O)n(-c2ccccc2)n1C`: the cell growth was 133 ± 36%.

`O=[N+]([O-])c1cc(-c2nc(=S)[nH][nH]2)ccc1O` showed a cell growth of 98.5 ± 14%.

For `CN(C)C(=O)c1cccc(COc2ccc(N3C(N)=NC(N)=NC3(C)C)cc2Cl)c1`, the cell growth was found to be 76 ± 15%.

In turn, `O=C1Oc2ccccc2C(=O)/C1=C1\C=C(c2ccccc2)SS1` had a cell growth of 158 ± 71%.

Compound `COc1ccc(N=C2C(=Nc3ccc(OC)cc3)N(c3ccc(N(C)C)cc3)C(=S)N2c2ccc(OC)cc2)cc1` yielded a cell growth of 72.3 ± 12%.

In the case of `COc1ccc(/C=C2\CCc3ccccc3C2=O)cc1OC`, the cell growth was 95.7 ± 11%.

For `NC(=O)NO`, the cell growth worked out at 107 ± 15%.

The compound `Cc1ccc2c(ccc(C=Cc3ccc(O)c4ncccc34)[n+]2C)c1` yielded a cell growth of 23.7 ± 4.7%.

In turn, `COC(=O)c1ccc(=O)c2nc3/c(=C/O)c(O)cc(=O)c3[nH]c12` showed a cell growth of 109 ± 44%.

Consider `Cc1cn(C2CC(O)C(CO)O2)c(=O)[nH]c1=O` (centres undefined), for which the cell growth worked out at 92.3 ± 10%.
